Bioassay records deposited in PubChem by several laboratories.
Mcl1 Noxa PPI = Mcl-1/Noxa binding inhibitors, primary screen, biochemical, TR-FRET, 1536-well. Induced myeloid leukemia cell differentiation protein Mcl-1 (Homo sapiens), Q07820. TR-FRET Mcl-1/Noxa peptide binding, 2 h. inhibition, % at 21.7 µM. 1.5% of 220,000 active. AID 1022, 2008;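 active = compounds that cut the protein-peptide binding signal by more than 50% relative to plate controls in a single-dose test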;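 also: His-tagged Mcl-1 with rhodamine Noxa BH3 peptide and terbium anti-His antibody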
Target sequence (Q07820 whole entry, looked up): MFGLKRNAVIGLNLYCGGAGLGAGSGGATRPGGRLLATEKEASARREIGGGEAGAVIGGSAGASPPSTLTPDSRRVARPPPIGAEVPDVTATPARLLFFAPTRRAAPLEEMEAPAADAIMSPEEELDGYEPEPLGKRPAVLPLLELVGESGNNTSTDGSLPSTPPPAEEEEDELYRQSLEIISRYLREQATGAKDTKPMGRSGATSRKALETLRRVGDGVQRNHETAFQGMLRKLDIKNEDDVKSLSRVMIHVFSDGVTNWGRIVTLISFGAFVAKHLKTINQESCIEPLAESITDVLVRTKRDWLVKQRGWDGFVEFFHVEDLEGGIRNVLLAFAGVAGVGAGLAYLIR
Arbovirus inh = antivirals against arbovirus infection, primary screen, cell-based, full library, 10K replicate subset | arbovirus infection cell-based antiviral screen | inhibition, % at 10 µM | 0.37% of 200,000 active | AID 1251, 2008; in the data active = inhibition above about 30%
Mcl1-Bid inh = Mcl-1/Bid binding inhibitors, primary screen, biochemical, TR-FRET, 1536-well | inhibition, % at 21.7 µM | 0.97% of 220,000 active | TR-FRET Mcl-1/Bid-Dy647 peptide binding | AID 1021, 2008;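 active = compounds that cut the binding signal by more than half at the single screening dose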;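 also: His-tagged Mcl-1 with europium anti-His antibody binding Bid BH3 peptide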
14-3-3 Bad inh = inhibitors of 14-3-3 zeta/Bad binding, primary screen, biochemical, TR-FRET, bovine 14-3-3 zeta; TR-FRET 14-3-3zeta/Dy647-pBad peptide displacement, 1 h; AID 781, 2007; inhibition, % at 21.7 µM; 0.71% of 220,000 active;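 active = inhibition above about 70%, limit read from the data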
Target sequence (P63103 whole entry, looked up): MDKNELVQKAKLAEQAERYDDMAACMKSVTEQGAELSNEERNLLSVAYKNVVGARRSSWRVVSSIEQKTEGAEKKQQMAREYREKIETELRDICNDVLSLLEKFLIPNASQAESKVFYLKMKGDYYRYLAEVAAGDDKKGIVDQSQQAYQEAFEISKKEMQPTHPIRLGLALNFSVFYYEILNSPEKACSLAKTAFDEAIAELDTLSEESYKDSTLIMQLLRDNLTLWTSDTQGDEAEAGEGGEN
Bim-Mcl-1 = inhibitors of Bim peptide binding to Mcl-1, primary screen, biochemical, bead-based flow cytometry, multiplex; Induced myeloid leukemia cell differentiation protein Mcl-1 (Homo sapiens), Q07820; Bim peptide-Mcl-1 binding; inhibition, % at 10 µM; 0.1% of 190,000 active; in the data active = inhibition above about 40%
Of the large screens only hits and unclear results are named; the others gave an inactive call; ! = a repeat was not active; [ ] = another dose, or the depositor's remark. An excerpt weighted towards active compounds, which were near 3% of everything screened.

CCOC(=O)c1c(/N=C/C2C(=O)NC(=S)NC2=O)sc(C)c1C	Mcl1-Bid inh 67
O=CC(Cl)P(=O)(N1CCCCC1)N1CCCCC1 (stereo unspecified)	none
Cc1cccc(OCC(=O)N2CCN(Cc3ccc4c(c3)OCO4)CC2)c1	none
CN(C)CCCNCC(=O)Nc1ccc(Cl)cc1C(=O)c1ccccc1	none
CCOc1cc(-c2nc3c(C)cccn3c2NCC2CCCO2)ccc1O (stereo unspecified)	none
COc1cccc(-n2c(=S)[nH]c3ccccc3c2=O)c1	none
Nc1c(C(=O)NCCc2ccccc2)c2nc3ccccc3nc2n1CCN1CCOCC1	Mcl1-Bid inh 77, 14-3-3 Bad inh 76[fluorescence artefact?]
CCC(=NC(C)c1ccccc1)c1c(O)[nH]c(=O)[nH]c1=O (stereo unspecified)	Mcl1-Bid inh 90 (no result: Arbovirus inh, Bim-Mcl-1)
O=C1NC(=S)N(c2ccccc2F)C(=O)/C1=C\c1cccs1	Mcl1 Noxa PPI 86
Cc1ccc(N2C(=O)NC(=O)/C(=C\c3cnc(-c4ccccc4)nc3)C2=O)cc1	Mcl1 Noxa PPI 75
CN1CCc2nc(N)c(C#N)c(-c3ccccc3)c2C1	none
CN1C(=O)NC(=O)/C(=C/c2ccc([N+](=O)[O-])s2)C1=O	Mcl1 Noxa PPI 53 (no result: Arbovirus inh, Bim-Mcl-1)
CC/C(=N\Nc1ccccc1)c1c(O)n(-c2ccc(OC)cc2)c(=O)[nH]c1=O	none (no result: Arbovirus inh, Bim-Mcl-1)
CN1CCc2nc3sc(C#N)c(N)c3c(-c3cccs3)c2C1	Arbovirus inh 32
CCC(C)N1C(=O)/C(=C/c2ccc3c(c2)CCN3CCCCl)C(=O)NC1=S (stereo unspecified)	Mcl1 Noxa PPI 101
O=C(c1cccn2c(=O)c3cc(Cl)ccc3nc12)N1CCC2(CC1)OCCO2	none
CCOP(=O)(OCC)C(O)c1ccc(OC)c(OC)c1 (stereo unspecified)	none (no result: Mcl1 Noxa PPI)
COC(=O)C(=O)N1CC2(C)CNCC(C)(C1)C2=O	none
C[C@]12CC(=CO)C(=O)C[C@@H]1CC[C@@H]1[C@@H]2CC[C@@]2(C)[C@H]1CC[C@]2(C)O	none
COc1ccc(CN2CCN(c3ccccc3F)CC2)cc1O	Mcl1-Bid inh 81
Cc1ccccc1CN1CCN(C(=O)Cc2ccccc2)CC1	none
O=c1[nH]c(=O)n(-c2cccc3ccccc23)c(O)c1/C=N/N1CCCCC1c1cccnc1 (stereo unspecified)	none
COc1cc(C(CN)CC(=O)O)ccc1O (stereo unspecified)	none (no result: Arbovirus inh, Bim-Mcl-1)
O=C(c1ccc(Cl)cc1)C1CCCN(Cc2cccc3cnccc23)C1 (stereo unspecified)	none
Cc1ccc(NP(=O)(c2ccccc2)c2nc3ccccc3s2)cc1 (stereo unspecified)	none
O=[N+]([O-])c1ccccc1CNCCc1ccc(F)cc1	none
CCOc1ccc(N2C(=O)/C(=C\c3cccs3)C(=O)NC2=S)cc1	Mcl1 Noxa PPI 67
Cc1cccc(N2CCc3c2nc2ccccc2c3N)c1	14-3-3 Bad inh 78![fluorescence artefact?]
O=C1NC(=O)N(c2ccccc2)C(=O)/C1=C\c1ccc([N+](=O)[O-])o1	Mcl1 Noxa PPI 63 (no result: Arbovirus inh, Bim-Mcl-1)
COc1cc(/C=C/c2nc3ccccc3c(=O)n2-c2cccc(O)c2)ccc1O	Mcl1 Noxa PPI 96, Mcl1-Bid inh 63 (no result: Arbovirus inh, Bim-Mcl-1)
O=C1NC(=O)N(c2ccccc2)C(=O)/C1=C\C=C\c1ccccc1	Mcl1 Noxa PPI 70 (no result: Arbovirus inh, Bim-Mcl-1)
CCOc1ccc(N2C(=O)NC(=O)/C(=C\c3ccccc3[N+](=O)[O-])C2=O)cc1	none (no result: Arbovirus inh, Bim-Mcl-1)
CCCN(CC#CCOc1ccc(OC)cc1)CCC	14-3-3 Bad inh 94
C=CCn1c(O)c(C(=O)CCCCCC)c(=O)[nH]c1=O	none
O=C1NC(=O)N(CC2CCCO2)C(=O)/C1=C/c1cccs1 (stereo unspecified)	none (no result: Arbovirus inh, Bim-Mcl-1)
CN1C(=O)C(=Cc2sc(=O)n(-c3ccccc3)c2N2CCCCC2)C(=O)N(C)C1=O	Mcl1-Bid inh 97 (no result: Arbovirus inh, Bim-Mcl-1)
COc1ccc(CCNC(=O)c2c(N)n(CCN3CCOCC3)c3nc4ccccc4nc23)cc1	none
Cc1ccccc1-n1c(-c2ccoc2)nc2ccccc2c1=O	none
COCCNP(=O)(c1ccccc1)c1nc2ccccc2s1 (stereo unspecified)	Mcl1-Bid inh 58
CC1(C)C2SCC(=O)N2CCN1CC(=O)NN (stereo unspecified)	none (no result: Arbovirus inh, Bim-Mcl-1)
CC1=NN(c2ccccc2)C(=O)C1/C=C1/C(=O)NC(=O)N(c2cc(C)cc(C)c2)C1=O (stereo unspecified)	14-3-3 Bad inh 75
COC(=O)c1ccc(CN2CCN(Cc3ccccc3)CC2)cc1	14-3-3 Bad inh 76
O=C(COc1ccccc1)N1CCN(Cc2c[nH]c3ccccc23)CC1	Mcl1-Bid inh 68, 14-3-3 Bad inh 81
COc1cc(/C=N/NC(=O)Cn2c([N+](=O)[O-])cnc2C)ccc1OC(=O)N(C)C	none
COc1cc(CN2CCN(C(=O)COc3ccccc3)CC2)cc(OC)c1OC	14-3-3 Bad inh 78
COc1ccc(NC2(C#N)CCCCC2)cc1	none
C=CCn1c(O)c(C(C)=NCC2CCCO2)c(=O)[nH]c1=O (stereo unspecified)	Mcl1-Bid inh 78 (no result: Arbovirus inh, Bim-Mcl-1)
Fc1ccccc1N1CCN(Cc2ccc3c(c2)OCO3)CC1	14-3-3 Bad inh 77
COCCN1Cc2cc(=O)n3c([nH]c4ccccc43)c2C1=N	none
O=C(c1cn(Cc2ccccc2)c2ccccc12)N1CCCCC1	none
O=C1NC(=O)C(=Cc2ccc(SC3CCCCC3)o2)C(=O)N1	Mcl1 Noxa PPI 72
CCOc1ccc(-n2c(-c3ccoc3)nc3ccccc3c2=O)cc1	Mcl1-Bid inh 96
COc1ccc2c(c1)NP(=S)(Oc1ccccc1)N2 (stereo unspecified)	Mcl1 Noxa PPI 52 (no result: Arbovirus inh, Bim-Mcl-1)
COc1ccc(OC)c(N2C(=O)NC(=O)/C(=C\c3ccc([N+](=O)[O-])s3)C2=O)c1	none
COc1ccccc1CN1CCN(C(=O)COc2cccc(C)c2)CC1	none
Cc1ccc(CN2CCN(Cc3ccccc3F)CC2)cc1	none
O=c1c2ccccc2nc(/C=C/c2ccc(O)cc2)n1-c1ccccc1O	none (no result: Arbovirus inh, Bim-Mcl-1)
Cc1cccc(OCC(=O)N2CCN(Cc3ccncc3)CC2)c1	Mcl1-Bid inh 60
CCC(CC)N1CCN(C(=O)Cc2ccccc2)CC1	14-3-3 Bad inh 71
CCN1CCN(Cc2ccc(C)cc2C)CC1	14-3-3 Bad inh 77
O=c1[nH]sc2cc(F)ccc12	none
CCOC(=O)c1c(/N=C/C2C(=O)NC(=S)NC2=O)sc2c1CCC2	14-3-3 Bad inh 78
C=C1C2C[C@H](O)C(C)(C)[C@@]2(O)[C@H](O)C[C@]23C[C@@](C)(O)[C@H](CC[C@H]12)[C@H]3OC(C)=O (stereo partly specified)	14-3-3 Bad inh 93[fluorescence artefact?]
